Test results taken from ChEMBL document CHEMBL3988442, “University of Dundee, Small-Polar-MMV Screening Library” (2021).

What follows are compounds tested against T1, Aspartate--tRNA(Asp/Asn) ligase (Mycobacterium tuberculosis (strain ATCC 25618 / H37Rv)) (UniProt P9WFW3) (assay: Assay for Asp RNA synthetase-1 from Mycobacterium tuberculosis). Details: 30 µM.
T1 sequence (whole entry): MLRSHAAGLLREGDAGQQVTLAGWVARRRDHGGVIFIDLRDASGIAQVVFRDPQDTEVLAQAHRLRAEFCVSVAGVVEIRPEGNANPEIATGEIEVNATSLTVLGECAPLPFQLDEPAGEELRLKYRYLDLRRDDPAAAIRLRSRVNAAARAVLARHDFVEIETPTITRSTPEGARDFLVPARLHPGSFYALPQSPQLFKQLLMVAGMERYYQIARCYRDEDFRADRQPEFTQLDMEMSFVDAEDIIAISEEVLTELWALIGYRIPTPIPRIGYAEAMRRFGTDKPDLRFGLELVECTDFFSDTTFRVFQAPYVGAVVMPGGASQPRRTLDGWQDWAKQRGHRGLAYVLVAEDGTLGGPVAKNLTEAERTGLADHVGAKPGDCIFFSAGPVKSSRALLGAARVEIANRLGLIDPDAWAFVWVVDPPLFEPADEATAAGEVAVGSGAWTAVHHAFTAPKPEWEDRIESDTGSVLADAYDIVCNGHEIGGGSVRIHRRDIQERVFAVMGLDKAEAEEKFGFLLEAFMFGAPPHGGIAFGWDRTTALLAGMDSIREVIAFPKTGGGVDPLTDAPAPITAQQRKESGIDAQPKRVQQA
Format: functional
Design: scale not given: direction of the effect not stated beside the values

| SMILES | Percent Effect [%] |
| --- | --- |
| Cn1nccc1C1CCN(CC(O)c2cccc(F)c2)CC1 (stereo not given) | -1.6 |
| N#Cc1ccccc1CN1CCCCC1Cn1cncn1 (stereo not given) | 0.359 |
| COc1ccccc1C(O)CNCc1c(C(C)C)nn(C)c1N(C)C (stereo not given) | -6.86 |
| CS(=O)(=O)c1ccc(NC(=O)N2CCc3sccc3C2)cn1 | 5.08 |
| Cn1c(Cn2cccn2)nnc1C1CCCN(c2ccncc2F)C1 (stereo not given) | -0.254 |
| COc1cccn(CC(=O)N(C)CCOc2cc(C)cc(C)c2)c1=O | 38.9 |
| c1ccc(CN2CCOCC3(CCN(C4CCOCC4)C3)C2)cc1 (stereo not given) | 6.57 |
| Cc1ncc(CNC(=O)CCOc2ccccc2)c(C2CCCN2C)n1 (stereo not given) | 5.05 |
| CCC(=O)N1CCC(c2nnc(Cn3cncn3)n2C2CC2)CC1 | -3.04 |
| COc1cccc(CNCc2c(C(C)C)nn(C)c2N(C)C)c1OC | -3.61 |
| Cc1noc(NC(=O)c2ccc(Br)cc2)n1 | -2.92 |
| Cc1noc2ncc(C(=O)N3CCCC3c3ccncc3)cc12 (stereo not given) | -7.22 |
| CC(Cn1cccn1)NC(=O)N1CCN(Cc2cccnc2)CC1 (stereo not given) | 0.625 |
| CCN(CC)C(=O)CCn1ncc2c(Cl)cccc21 | -1.07 |
| CC(C)NC(=O)[C@@H](NC(=O)N1CCN(c2ccc(Cl)cc2)CC1)C(C)C | -2.11 |
| CCn1nc2c(cc1=O)CN(Cc1nc(-c3ccsc3)no1)CC2 | 5.03 |
| O=C(O)c1c[nH]c2cc(NS(=O)(=O)c3cccc(Cl)c3F)ccc12 | 2.61 |
| CNC(=O)c1cccc(NC(=O)CN2CCN(S(C)(=O)=O)CC2)c1 | -5.52 |
| O=C(O)C1(Cc2cc(-c3ccc(F)cc3F)no2)CCOCC1 | 0.819 |
| O=C(CN1CCCCC1Cn1cncn1)NC1CCN(C2CC2)CC1 (stereo not given) | -0.234 |

| SMILES | Percent Effect [%] |
| --- | --- |
| O=C(c1cc(Cl)c2c(c1)OCCO2)N1CCCC(n2cncn2)C1 (stereo not given) | -7.78 |
| COc1ccccc1CCNC(=O)CN1CCCC1c1noc(C)n1 (stereo not given) | -3.12 |
| CC1CCN(Cn2nc(-c3ccc(F)cc3)oc2=O)CC1 | -0.789 |
| O=C(c1ccsc1)N1CC[C@H]2C[C@@H](c3nnc(C4CC4)o3)O[C@@H]2C1 | 0.51 |
| Cc1ccc(CC(=O)N2CCCCC2c2nc(C)cs2)cn1 (stereo not given) | -2.2 |
| CC(C)COCC(NC(=O)c1cc[nH]n1)c1ccco1 (stereo not given) | 7.45 |
| CCNC(=O)c1ccoc1CN1c2ccccc2CC1C (stereo not given) | 2.94 |
| COc1ccccc1CC(=O)NCCCN1CCCC1C(=O)N(C)C (stereo not given) | 5.61 |
| COCCc1noc(CN2CCN(CC(O)c3ccccc3)CC2)n1 (stereo not given) | -1.47 |
| Cn1nnc2c1C(COCC1CC1)CN(C(=O)Cc1ccsc1)C2 (stereo not given) | -2.73 |
| Cc1csc2nc3n(c(=O)c12)CCN(C(=O)c1ccncc1)CC3 | -3.92 |
| CCOc1ncccc1NC(=O)NC1CCN(S(C)(=O)=O)CC1 | 5.32 |
| COCCN1C(=O)CCC12CCN(C(=O)CC1CC1)CC2 | 2.75 |
| CN(CC(=O)NC1(C#N)CCCC1)C1CCCN(c2cccnn2)C1 (stereo not given) | 7.28 |
| CCc1nnc2n1CCN(C(=O)CN(C)Cc1ccccc1)C2 | -3.23 |
| Cn1ccc(C(=O)N2CCN(c3ncccn3)CC2)cc1=O | 1.62 |
| Cc1cc(NC(=O)CN(C)C2CCCN(c3cccnn3)C2)n(C)n1 (stereo not given) | 5.7 |
| COCCCC1(CO)CCCN(CCS(C)(=O)=O)C1 (stereo not given) | 4.17 |
| Cc1ncc(CN(C)C2CCCN(Cc3noc(C4CC4)n3)C2)s1 (stereo not given) | -2.9 |
| O=C(O)c1nnn(-c2ccc(F)c(F)c2)c1-c1ccncc1 | 2.4 |

The compounds below were run against Shiga toxin 2 (Escherichia coli O157:H7) (UniProt P09385+P09386) (assay: E. coli 0.157:H7 Shiga Toxin SOP - stx2 screening assay). Details: 30 µM.
Format: functional
Design: scale not given: direction of the effect not stated beside the values

| SMILES | Percent Effect [%] |
| --- | --- |
| Cn1nccc1C1CCN(CC(O)c2cccc(F)c2)CC1 (stereo not given) | -15.8 |
| N#Cc1ccccc1CN1CCCCC1Cn1cncn1 (stereo not given) | 25 |
| COc1ccccc1C(O)CNCc1c(C(C)C)nn(C)c1N(C)C (stereo not given) | 9.26 |
| CS(=O)(=O)c1ccc(NC(=O)N2CCc3sccc3C2)cn1 | -38 |
| Cn1c(Cn2cccn2)nnc1C1CCCN(c2ccncc2F)C1 (stereo not given) | -2.56 |
| COc1cccn(CC(=O)N(C)CCOc2cc(C)cc(C)c2)c1=O | -20.3 |
| c1ccc(CN2CCOCC3(CCN(C4CCOCC4)C3)C2)cc1 (stereo not given) | 12.2 |
| Cc1ncc(CNC(=O)CCOc2ccccc2)c(C2CCCN2C)n1 (stereo not given) | -10.2 |
| CCC(=O)N1CCC(c2nnc(Cn3cncn3)n2C2CC2)CC1 | -2.15 |
| COc1cccc(CNCc2c(C(C)C)nn(C)c2N(C)C)c1OC | 31.1 |
| Cc1noc(NC(=O)c2ccc(Br)cc2)n1 | 54.5 |
| Cc1noc2ncc(C(=O)N3CCCC3c3ccncc3)cc12 (stereo not given) | -37.9 |
| CC(Cn1cccn1)NC(=O)N1CCN(Cc2cccnc2)CC1 (stereo not given) | -18.1 |
| CCN(CC)C(=O)CCn1ncc2c(Cl)cccc21 | -23.7 |
| CC(C)NC(=O)[C@@H](NC(=O)N1CCN(c2ccc(Cl)cc2)CC1)C(C)C | -49 |
| CCn1nc2c(cc1=O)CN(Cc1nc(-c3ccsc3)no1)CC2 | -16.2 |
| O=C(O)c1c[nH]c2cc(NS(=O)(=O)c3cccc(Cl)c3F)ccc12 | 12.3 |
| CNC(=O)c1cccc(NC(=O)CN2CCN(S(C)(=O)=O)CC2)c1 | 1.24 |
| O=C(O)C1(Cc2cc(-c3ccc(F)cc3F)no2)CCOCC1 | -13.5 |
| O=C(CN1CCCCC1Cn1cncn1)NC1CCN(C2CC2)CC1 (stereo not given) | -4.41 |

| SMILES | Percent Effect [%] |
| --- | --- |
| O=C(c1cc(Cl)c2c(c1)OCCO2)N1CCCC(n2cncn2)C1 (stereo not given) | 10.4 |
| COc1ccccc1CCNC(=O)CN1CCCC1c1noc(C)n1 (stereo not given) | 34.4 |
| CC1CCN(Cn2nc(-c3ccc(F)cc3)oc2=O)CC1 | -14.8 |
| O=C(c1ccsc1)N1CC[C@H]2C[C@@H](c3nnc(C4CC4)o3)O[C@@H]2C1 | -18.9 |
| Cc1ccc(CC(=O)N2CCCCC2c2nc(C)cs2)cn1 (stereo not given) | 1.25 |
| CC(C)COCC(NC(=O)c1cc[nH]n1)c1ccco1 (stereo not given) | 9.69 |
| CCNC(=O)c1ccoc1CN1c2ccccc2CC1C (stereo not given) | -19.2 |
| COc1ccccc1CC(=O)NCCCN1CCCC1C(=O)N(C)C (stereo not given) | -5.75 |
| COCCc1noc(CN2CCN(CC(O)c3ccccc3)CC2)n1 (stereo not given) | 4.32 |
| Cn1nnc2c1C(COCC1CC1)CN(C(=O)Cc1ccsc1)C2 (stereo not given) | -6.94 |
| Cc1csc2nc3n(c(=O)c12)CCN(C(=O)c1ccncc1)CC3 | 3.14 |
| CCOc1ncccc1NC(=O)NC1CCN(S(C)(=O)=O)CC1 | -16.8 |
| COCCN1C(=O)CCC12CCN(C(=O)CC1CC1)CC2 | 0.89 |
| CN(CC(=O)NC1(C#N)CCCC1)C1CCCN(c2cccnn2)C1 (stereo not given) | 21.9 |
| CCc1nnc2n1CCN(C(=O)CN(C)Cc1ccccc1)C2 | 15.9 |
| Cn1ccc(C(=O)N2CCN(c3ncccn3)CC2)cc1=O | 22.4 |
| Cc1cc(NC(=O)CN(C)C2CCCN(c3cccnn3)C2)n(C)n1 (stereo not given) | 30.1 |
| COCCCC1(CO)CCCN(CCS(C)(=O)=O)C1 (stereo not given) | 0.747 |
| Cc1ncc(CN(C)C2CCCN(Cc3noc(C4CC4)n3)C2)s1 (stereo not given) | 11.1 |
| O=C(O)c1nnn(-c2ccc(F)c(F)c2)c1-c1ccncc1 | -13 |
